Measurements from the supplement of paper PMC6411743.
± gives the standard deviation of the averaged measurements. Of roughly 6,500 targets only a part is listed; those with the largest changes were picked by preference.

Compound: Nc1ncnc2c1ncn2[C@@H]1O[C@H](COP(=O)(O)OP(=O)(O)OP(=O)(O)O)[C@@H](O)[C@H]1O [adenosine triphosphate]
Assay: NP40-soluble protein abundance relative to vehicle (solubility fold change) (ratio); higher = more soluble protein in presence of ATP
Method in brief: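 Jurkat crude lysate prepared with a Dounce homogeniser was treated at eight concentrations spanning 0.1 to 10 mM, 10 min at room temperature then 3 min at 37 °C. Solubilisation with 0.8% NP40 and benzonase and ultracentrifugation preceded TMT labelling of the supernatant for LC-MS/MS. Fold change against the detergent-processed vehicle was determined per replicate from vsn-normalised intensities, across three independent experiments.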

Chain of UniProt P41252 (P41252 whole entry): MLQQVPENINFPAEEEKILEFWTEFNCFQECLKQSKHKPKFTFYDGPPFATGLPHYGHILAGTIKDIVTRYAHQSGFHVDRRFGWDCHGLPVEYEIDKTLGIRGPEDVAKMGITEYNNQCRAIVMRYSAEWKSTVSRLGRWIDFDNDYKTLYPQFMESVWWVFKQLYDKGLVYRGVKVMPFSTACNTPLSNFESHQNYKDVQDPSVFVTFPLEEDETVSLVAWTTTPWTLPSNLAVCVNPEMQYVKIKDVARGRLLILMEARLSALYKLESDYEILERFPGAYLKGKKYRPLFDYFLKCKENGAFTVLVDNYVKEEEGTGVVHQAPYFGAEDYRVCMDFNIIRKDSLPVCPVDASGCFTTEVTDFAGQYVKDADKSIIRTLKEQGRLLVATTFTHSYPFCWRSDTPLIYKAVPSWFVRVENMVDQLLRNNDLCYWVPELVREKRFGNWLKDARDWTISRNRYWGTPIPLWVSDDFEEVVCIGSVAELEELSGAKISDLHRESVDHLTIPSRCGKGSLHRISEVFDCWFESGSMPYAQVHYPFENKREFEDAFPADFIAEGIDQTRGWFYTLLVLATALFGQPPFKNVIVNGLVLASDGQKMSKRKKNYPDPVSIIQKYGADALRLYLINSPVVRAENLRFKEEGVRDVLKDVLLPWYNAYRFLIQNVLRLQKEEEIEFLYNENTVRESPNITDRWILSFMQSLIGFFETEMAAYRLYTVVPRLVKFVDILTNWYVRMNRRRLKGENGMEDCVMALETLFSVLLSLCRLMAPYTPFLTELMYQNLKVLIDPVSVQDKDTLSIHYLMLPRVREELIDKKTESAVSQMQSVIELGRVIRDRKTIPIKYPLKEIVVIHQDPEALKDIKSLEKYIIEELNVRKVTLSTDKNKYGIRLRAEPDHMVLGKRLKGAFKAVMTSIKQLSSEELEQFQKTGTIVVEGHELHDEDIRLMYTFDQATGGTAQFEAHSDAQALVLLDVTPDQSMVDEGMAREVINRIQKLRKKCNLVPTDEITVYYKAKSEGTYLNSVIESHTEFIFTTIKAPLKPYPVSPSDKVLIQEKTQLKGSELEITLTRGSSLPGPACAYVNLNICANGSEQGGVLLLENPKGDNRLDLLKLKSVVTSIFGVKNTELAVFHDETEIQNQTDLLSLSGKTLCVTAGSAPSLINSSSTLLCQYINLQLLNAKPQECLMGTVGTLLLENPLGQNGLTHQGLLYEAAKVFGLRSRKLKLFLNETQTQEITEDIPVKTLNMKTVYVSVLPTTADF
Chain of UniProt P13010 (P13010 whole entry): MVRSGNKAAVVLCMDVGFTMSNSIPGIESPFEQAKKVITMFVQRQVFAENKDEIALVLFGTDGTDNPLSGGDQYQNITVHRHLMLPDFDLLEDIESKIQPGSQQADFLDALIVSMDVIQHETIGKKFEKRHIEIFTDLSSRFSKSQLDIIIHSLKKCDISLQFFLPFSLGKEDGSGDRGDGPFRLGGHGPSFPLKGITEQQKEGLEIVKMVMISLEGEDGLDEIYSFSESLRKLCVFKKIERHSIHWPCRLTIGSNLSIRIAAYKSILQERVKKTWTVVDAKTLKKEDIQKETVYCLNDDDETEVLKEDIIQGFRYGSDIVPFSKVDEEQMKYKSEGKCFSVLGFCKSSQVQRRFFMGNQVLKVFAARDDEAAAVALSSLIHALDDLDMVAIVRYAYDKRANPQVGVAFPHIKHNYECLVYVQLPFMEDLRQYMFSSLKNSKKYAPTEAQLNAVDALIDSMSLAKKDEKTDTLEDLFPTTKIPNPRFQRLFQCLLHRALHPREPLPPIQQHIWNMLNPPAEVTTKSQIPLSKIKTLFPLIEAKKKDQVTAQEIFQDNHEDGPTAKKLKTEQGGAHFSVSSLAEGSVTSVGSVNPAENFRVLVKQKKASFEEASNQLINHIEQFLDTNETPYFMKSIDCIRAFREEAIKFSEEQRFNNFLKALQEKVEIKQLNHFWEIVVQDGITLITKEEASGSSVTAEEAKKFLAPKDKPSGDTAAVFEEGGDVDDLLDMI
Chain of UniProt P23434 (P23434 whole entry): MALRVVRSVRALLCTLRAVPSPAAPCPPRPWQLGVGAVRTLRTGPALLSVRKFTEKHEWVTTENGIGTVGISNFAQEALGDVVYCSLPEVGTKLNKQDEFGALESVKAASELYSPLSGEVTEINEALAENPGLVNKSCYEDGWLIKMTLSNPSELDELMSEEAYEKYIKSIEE
Chain of UniProt Q07021 (Q07021 whole entry): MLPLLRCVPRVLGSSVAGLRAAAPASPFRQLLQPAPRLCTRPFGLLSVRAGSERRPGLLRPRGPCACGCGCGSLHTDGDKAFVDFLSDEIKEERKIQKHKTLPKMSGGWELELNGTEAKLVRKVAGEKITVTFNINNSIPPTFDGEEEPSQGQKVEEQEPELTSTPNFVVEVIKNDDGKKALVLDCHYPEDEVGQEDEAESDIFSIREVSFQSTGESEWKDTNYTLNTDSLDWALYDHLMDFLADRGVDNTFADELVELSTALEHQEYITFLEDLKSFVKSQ
Chain of UniProt P51809 (P51809 whole entry): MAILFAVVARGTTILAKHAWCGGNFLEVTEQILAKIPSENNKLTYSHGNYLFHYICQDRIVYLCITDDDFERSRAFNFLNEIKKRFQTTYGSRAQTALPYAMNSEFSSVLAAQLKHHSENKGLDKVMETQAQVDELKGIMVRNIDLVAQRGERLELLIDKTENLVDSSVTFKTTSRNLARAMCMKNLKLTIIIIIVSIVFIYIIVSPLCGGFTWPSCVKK
Chain of UniProt P61586 (P61586 whole entry): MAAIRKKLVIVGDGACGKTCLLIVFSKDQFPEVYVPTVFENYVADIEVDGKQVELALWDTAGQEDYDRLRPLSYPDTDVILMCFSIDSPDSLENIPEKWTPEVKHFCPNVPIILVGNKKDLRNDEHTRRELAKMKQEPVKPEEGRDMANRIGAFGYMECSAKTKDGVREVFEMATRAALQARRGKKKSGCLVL
Chain of UniProt O95573 (O95573 whole entry): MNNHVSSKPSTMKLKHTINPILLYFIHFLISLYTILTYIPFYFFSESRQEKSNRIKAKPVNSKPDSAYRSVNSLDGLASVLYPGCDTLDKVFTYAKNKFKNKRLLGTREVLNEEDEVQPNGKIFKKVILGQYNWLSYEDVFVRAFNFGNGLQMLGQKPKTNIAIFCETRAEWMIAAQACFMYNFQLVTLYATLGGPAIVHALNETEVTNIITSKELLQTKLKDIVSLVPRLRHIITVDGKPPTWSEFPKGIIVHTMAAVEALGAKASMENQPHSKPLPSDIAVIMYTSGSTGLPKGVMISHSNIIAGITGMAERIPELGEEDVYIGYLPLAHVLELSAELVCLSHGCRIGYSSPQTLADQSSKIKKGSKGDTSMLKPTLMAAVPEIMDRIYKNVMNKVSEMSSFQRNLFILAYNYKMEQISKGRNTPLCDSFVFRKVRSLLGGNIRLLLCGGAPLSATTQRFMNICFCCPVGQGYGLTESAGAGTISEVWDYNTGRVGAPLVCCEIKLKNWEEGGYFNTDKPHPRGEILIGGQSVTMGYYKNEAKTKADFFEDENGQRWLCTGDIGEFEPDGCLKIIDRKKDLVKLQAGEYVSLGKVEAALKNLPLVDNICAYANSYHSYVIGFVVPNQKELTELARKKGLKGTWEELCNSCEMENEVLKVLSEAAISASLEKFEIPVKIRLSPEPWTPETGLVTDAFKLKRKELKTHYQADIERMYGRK
Chain of UniProt O95639 (O95639 whole entry): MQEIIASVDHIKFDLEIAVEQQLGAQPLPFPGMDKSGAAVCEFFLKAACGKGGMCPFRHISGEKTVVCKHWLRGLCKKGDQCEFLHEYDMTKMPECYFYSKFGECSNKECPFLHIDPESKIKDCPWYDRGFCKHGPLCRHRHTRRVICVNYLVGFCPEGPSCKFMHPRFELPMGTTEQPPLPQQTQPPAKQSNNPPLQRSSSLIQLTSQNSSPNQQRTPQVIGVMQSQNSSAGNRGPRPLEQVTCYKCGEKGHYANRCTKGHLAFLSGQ
Chain of UniProt P06493 (P06493 whole entry, looked up): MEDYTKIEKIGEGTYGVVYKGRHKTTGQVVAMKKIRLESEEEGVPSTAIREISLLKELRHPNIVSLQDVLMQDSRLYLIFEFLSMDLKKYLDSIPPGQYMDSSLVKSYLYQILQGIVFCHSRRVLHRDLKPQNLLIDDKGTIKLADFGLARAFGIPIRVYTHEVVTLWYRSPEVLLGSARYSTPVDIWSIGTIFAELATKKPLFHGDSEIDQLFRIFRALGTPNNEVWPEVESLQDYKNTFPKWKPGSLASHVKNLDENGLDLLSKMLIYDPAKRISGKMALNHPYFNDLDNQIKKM
Chain of UniProt P50990 (P50990 whole entry): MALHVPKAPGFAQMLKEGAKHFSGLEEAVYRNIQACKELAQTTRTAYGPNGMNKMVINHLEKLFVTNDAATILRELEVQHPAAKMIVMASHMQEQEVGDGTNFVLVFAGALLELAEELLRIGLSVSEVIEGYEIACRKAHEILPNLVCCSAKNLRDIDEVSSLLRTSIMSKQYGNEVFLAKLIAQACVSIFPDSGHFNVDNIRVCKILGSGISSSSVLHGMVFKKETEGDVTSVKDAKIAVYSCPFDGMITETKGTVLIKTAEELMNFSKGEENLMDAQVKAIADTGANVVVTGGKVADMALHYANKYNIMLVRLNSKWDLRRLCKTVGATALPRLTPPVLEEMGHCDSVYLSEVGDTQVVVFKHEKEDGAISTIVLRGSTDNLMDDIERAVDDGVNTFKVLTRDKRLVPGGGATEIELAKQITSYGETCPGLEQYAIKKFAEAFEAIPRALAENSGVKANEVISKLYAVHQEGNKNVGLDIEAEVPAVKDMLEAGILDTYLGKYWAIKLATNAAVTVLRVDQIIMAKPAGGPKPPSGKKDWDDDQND
Chain of UniProt P18846 (P18846 whole entry): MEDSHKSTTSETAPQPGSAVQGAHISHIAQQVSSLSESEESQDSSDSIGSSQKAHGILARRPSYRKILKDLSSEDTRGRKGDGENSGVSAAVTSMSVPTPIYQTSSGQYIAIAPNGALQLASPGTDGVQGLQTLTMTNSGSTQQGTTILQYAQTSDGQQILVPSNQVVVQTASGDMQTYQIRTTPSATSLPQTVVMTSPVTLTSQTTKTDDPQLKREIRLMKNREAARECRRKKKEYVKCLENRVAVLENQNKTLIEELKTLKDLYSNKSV

Target	NP40-soluble protein abundance (concentration: 1mM)	NP40-soluble protein abundance (concentration: 2mM)	NP40-soluble protein abundance (concentration: 4mM)	NP40-soluble protein abundance (concentration: 6mM)	NP40-soluble protein abundance (concentration: 8mM)	NP40-soluble protein abundance (concentration: 10mM)
UniProt P61201|P61201-2	0.9548 ± 0.0092	0.945 ± 0.031	0.9178 ± 0.005	0.968 ± 0.03	0.912 ± 0.043	0.916 ± 0.026
UniProt P18583|P18583-5|P18583-7|P18583-9	1.28 ± 0.057	1.3 ± 0.075	1.36 ± 0.099	1.49 ± 0.14	1.45 ± 0.095	1.55 ± 0.13
UniProt Q02078-2|Q02078-6	0.954 ± 0.086	0.939 ± 0.046	0.936 ± 0.065	0.926 ± 0.036	0.907 ± 0.032	0.949 ± 0.048
GALT (UniProt P07902)	0.994 ± 0.016	0.972 ± 0.068	0.983 ± 0.053	0.9753 ± 0.0077	0.935 ± 0.029	0.947 ± 0.02
CDK6 (UniProt Q00534)	0.984 ± 0.047	0.999 ± 0.051	0.988 ± 0.05	0.955 ± 0.058	0.966 ± 0.041	0.974 ± 0.064
UniProt P50213|H0YLF8	0.98 ± 0.039	0.963 ± 0.04	0.922 ± 0.036	0.95 ± 0.058	0.949 ± 0.057	0.932 ± 0.043
UniProt Q00653|Q00653-4	1.006 ± 0.0072	0.99 ± 0.026	0.971 ± 0.025	0.995 ± 0.022	0.965 ± 0.021	0.973 ± 0.012
UniProt Q06787-5|Q06787-6|Q06787-8|Q06787|Q06787-3|Q06787-7|Q06787-9|R9WNI0	1.16 ± 0.14	1.27 ± 0.1	1.56 ± 0.17	1.83 ± 0.13	2.14 ± 0.19	2.48 ± 0.15
UniProt P11388|P11388-2|P11388-3|P11388-4	1.31 ± 0.066	1.41 ± 0.062	1.64 ± 0.06	1.76 ± 0.074	1.99 ± 0.11	2.03 ± 0.14
PRIM2 (UniProt P49643)	1.03 ± 0.057	1.02 ± 0.025	1.02 ± 0.032	1 ± 0.034	1.02 ± 0.028	1.03 ± 0.047
C1QBP (UniProt Q07021)	1.15 ± 0.48	0.69 ± 0.36	1.21 ± 0.26	0.585 ± 0.18	1.19 ± 0.24	0.587 ± 0.2
UniProt P61225	1.01 ± 0.074	0.921 ± 0.091	0.92 ± 0.082	0.846 ± 0.11	0.932 ± 0.065	0.932 ± 0.016
ACSL3 (UniProt O95573)	1.02 ± 0.05	1.05 ± 0.028	1.03 ± 0.036	1 ± 0.11	1.03 ± 0.041	1.01 ± 0.031
UniProt P35251|P35251-2	1.23 ± 0.086	1.36 ± 0.093	1.45 ± 0.1	1.58 ± 0.11	1.51 ± 0.069	1.56 ± 0.084
IARS (UniProt P41252)	1.1 ± 0.14	1 ± 0.072	0.974 ± 0.058	0.905 ± 0.059	1.05 ± 0.035	0.975 ± 0.078
UniProt O96028|O96028-3|O96028-5	1.31 ± 0.054	1.45 ± 0.072	1.54 ± 0.11	1.62 ± 0.12	1.62 ± 0.12	1.74 ± 0.18
RHOA (UniProt P61586)	0.996 ± 0.14	1.01 ± 0.078	0.968 ± 0.06	1.09 ± 0.069	0.939 ± 0.023	0.944 ± 0.027
UniProt P67870|Q5SRQ6	0.972 ± 0.024	1 ± 0.021	1.013 ± 0.0063	1.05 ± 0.067	1.07 ± 0.019	1.04 ± 0.017
ZBTB11 (UniProt O95625)	1.03 ± 0.057	1.004 ± 0.0071	1.03 ± 0.053	0.949 ± 0.021	0.97 ± 0.015	0.979 ± 0.04
SRM (UniProt P19623)	1.03 ± 0.12	1.01 ± 0.1	1 ± 0.083	0.929 ± 0.12	0.998 ± 0.071	0.997 ± 0.068

Target	NP40-soluble protein abundance (concentration: 1mM)	NP40-soluble protein abundance (concentration: 2mM)	NP40-soluble protein abundance (concentration: 4mM)	NP40-soluble protein abundance (concentration: 6mM)	NP40-soluble protein abundance (concentration: 8mM)	NP40-soluble protein abundance (concentration: 10mM)
GCSH (UniProt P23434)	0.985 ± 0.048	0.971 ± 0.024	0.986 ± 0.051	1.03 ± 0.05	0.915 ± 0.051	0.927 ± 0.092
MRPS25 (UniProt P82663)	0.942 ± 0.092	0.951 ± 0.066	0.96 ± 0.043	0.881 ± 0.09	0.915 ± 0.081	0.928 ± 0.078
UniProt P62854	0.92 ± 0.095	0.912 ± 0.11	0.911 ± 0.18	0.809 ± 0.13	0.745 ± 0.099	0.843 ± 0.13
FXR2 (UniProt P51116)	1.68 ± 0.23	1.77 ± 0.15	2.06 ± 0.29	2.24 ± 0.27	2.26 ± 0.3	2.33 ± 0.26
CCT8 (UniProt P50990)	0.976 ± 0.029	0.909 ± 0.033	0.823 ± 0.036	0.86 ± 0.12	0.842 ± 0.081	0.835 ± 0.063
EIF2S1 (UniProt P05198)	1.04 ± 0.043	1.05 ± 0.034	1.02 ± 0.027	1.04 ± 0.07	1.06 ± 0.053	1.05 ± 0.051
FBL (UniProt P22087)	1.11 ± 0.075	1.13 ± 0.058	1.25 ± 0.047	1.544 ± 0.0074	1.93 ± 0.025	2.51 ± 0.15
XRCC5 (UniProt P13010)	1.04 ± 0.055	1.01 ± 0.051	0.996 ± 0.039	0.961 ± 0.076	1 ± 0.024	0.993 ± 0.057
UniProt P55769	1.03 ± 0.15	1.06 ± 0.11	1.13 ± 0.13	1.23 ± 0.11	1.28 ± 0.049	1.33 ± 0.24
CTCF (UniProt P49711)	1.02 ± 0.027	0.993 ± 0.036	0.972 ± 0.034	0.895 ± 0.046	0.927 ± 0.032	0.894 ± 0.027
PPT1 (UniProt P50897)	0.942 ± 0.054	0.92 ± 0.019	0.877 ± 0.034	0.957 ± 0.035	0.903 ± 0.016	0.86 ± 0.039
UniProt Q02880-2	1.28 ± 0.061	1.36 ± 0.045	1.57 ± 0.067	1.73 ± 0.13	1.99 ± 0.11	2.07 ± 0.057
P0DN76|Q01081|Q01081-2 (UniProt Q01081+P0DN76)	2.11 ± 0.23	2.14 ± 0.2	2.22 ± 0.17	2.36 ± 0.16	2.27 ± 0.11	2.24 ± 0.17
UniProt P49748|P49748-3	0.997 ± 0.081	0.989 ± 0.064	0.983 ± 0.027	0.934 ± 0.083	0.986 ± 0.015	0.973 ± 0.045
PSMC2 (UniProt P35998)	0.9515 ± 0.0057	0.914 ± 0.029	0.882 ± 0.016	0.908 ± 0.1	0.899 ± 0.053	0.894 ± 0.047
POLR3D (UniProt P05423)	0.986 ± 0.095	0.962 ± 0.062	0.949 ± 0.071	0.963 ± 0.12	0.965 ± 0.064	0.963 ± 0.065
UniProt P06576|F8W0P7	0.822 ± 0.18	1.04 ± 0.22	0.825 ± 0.21	1.07 ± 0.2	1.05 ± 0.16	0.814 ± 0.21
JAK1 (UniProt P23458)	1.21 ± 0.015	1.21 ± 0.022	1.23 ± 0.032	1.16 ± 0.043	1.27 ± 0.047	1.26 ± 0.041
SGPL1 (UniProt O95470)	1.05 ± 0.14	1.03 ± 0.1	1.02 ± 0.086	0.965 ± 0.094	1.07 ± 0.079	1.06 ± 0.075
UniProt P38398|P38398-7|P38398-4|P38398-8	1.02 ± 0.011	1.05 ± 0.071	1.03 ± 0.035	1.03 ± 0.086	1.02 ± 0.081	1.06 ± 0.03

Target	NP40-soluble protein abundance (concentration: 1mM)	NP40-soluble protein abundance (concentration: 2mM)	NP40-soluble protein abundance (concentration: 4mM)	NP40-soluble protein abundance (concentration: 6mM)	NP40-soluble protein abundance (concentration: 8mM)	NP40-soluble protein abundance (concentration: 10mM)
IDH1 (UniProt O75874)	0.993 ± 0.056	0.988 ± 0.038	0.94 ± 0.052	0.94 ± 0.081	0.957 ± 0.04	0.949 ± 0.027
ARF3 (UniProt P61204)	1.05 ± 0.21	1.01 ± 0.17	1.04 ± 0.13	0.961 ± 0.23	1.05 ± 0.073	0.996 ± 0.08
UniProt P60228	0.999 ± 0.024	0.999 ± 0.051	1.08 ± 0.035	1.23 ± 0.063	1.34 ± 0.073	1.49 ± 0.12
UniProt Q01826|Q01826-2	0.952 ± 0.051	0.96 ± 0.023	0.919 ± 0.039	0.96 ± 0.031	0.928 ± 0.02	0.922 ± 0.011
PPP2CA (UniProt P67775)	0.959 ± 0.061	0.925 ± 0.0053	0.908 ± 0.021	0.962 ± 0.033	0.9033 ± 0.007	0.9 ± 0.085
PFN1 (UniProt P07737)	0.941 ± 0.059	0.934 ± 0.049	0.918 ± 0.027	0.92 ± 0.059	0.891 ± 0.015	0.911 ± 0.034
VAMP7 (UniProt P51809)	0.955 ± 0.046	0.958 ± 0.05	0.938 ± 0.028	0.894 ± 0.1	0.943 ± 0.044	0.945 ± 0.044
UniProt P08243|P08243-2|P08243-3	1.1 ± 0.13	1.1 ± 0.12	1.1 ± 0.11	1.03 ± 0.14	1.15 ± 0.12	1.09 ± 0.097
DCK (UniProt P27707)	0.955 ± 0.067	0.98 ± 0.052	0.914 ± 0.046	0.935 ± 0.093	0.933 ± 0.03	0.948 ± 0.044
UniProt Q01543|Q01543-3|Q01543-2	0.989 ± 0.05	0.997 ± 0.013	0.996 ± 0.032	1.01 ± 0.048	0.969 ± 0.033	0.9608 ± 0.0033
PRPF6 (UniProt O94906)	1.31 ± 0.017	1.5 ± 0.12	1.79 ± 0.13	1.97 ± 0.2	2.18 ± 0.15	2.36 ± 0.21
ATF1 (UniProt P18846)	0.986 ± 0.2	0.951 ± 0.033	1.02 ± 0.14	0.999 ± 0.054	0.97 ± 0.074	0.917 ± 0.068
UniProt P06493	1.05 ± 0.054	1.06 ± 0.053	1.03 ± 0.063	1.03 ± 0.1	1.05 ± 0.058	1.05 ± 0.015
CTDSPL2 (UniProt Q05D32)	1.13 ± 0.11	1.13 ± 0.07	1.27 ± 0.09	1.32 ± 0.082	1.33 ± 0.14	1.47 ± 0.03
SOAT1 (UniProt P35610)	1.02 ± 0.042	1 ± 0.028	0.999 ± 0.055	0.97 ± 0.029	1.03 ± 0.019	0.971 ± 0.041
UniProt O95639|O95639-2|O95639-3	1.3 ± 0.028	1.38 ± 0.046	1.52 ± 0.06	1.64 ± 0.1	1.7 ± 0.039	1.73 ± 0.078
UniProt P26368|P26368-2	1.96 ± 0.078	1.99 ± 0.078	2.01 ± 0.076	2.06 ± 0.032	2.11 ± 0.079	2.09 ± 0.12
UniProt Q03933-2|Q03933	0.912 ± 0.029	1.05 ± 0.065	1.05 ± 0.2	1.09 ± 0.17	1.04 ± 0.048	1.01 ± 0.051
IGHMBP2 (UniProt P38935)	1.41 ± 0.11	1.59 ± 0.088	1.84 ± 0.09	2.01 ± 0.13	2.19 ± 0.2	2.4 ± 0.14
GSTM2 (UniProt P28161)	0.96 ± 0.07	0.952 ± 0.054	0.886 ± 0.043	0.889 ± 0.035	0.911 ± 0.058	0.861 ± 0.056
